Results reported in PubChem BioAssay AID1117283 (Broad Institute, 2014).
Results with a measured potency or affinity are listed apart. A number with no mark means an inactive call.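 How the source made its calls: active means fluorescent signal decreased by at least 40%; inconclusive means no clear call, values can overlap the other calls; inactive means the rest, including activity opposite to the expected direction.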

Test: inhibition of fibronectin matrix deposition – AH1F cells, Alexa488-fibronectin fluorescence, cherry-pick, set 2, dose response (AID 1117283);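 further: AH1F fibroblasts given Alexa488-labelled fibronectin at 24 nM final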
Settings: AH1F fibroblasts, overnight; series mostly up to 35 µM; activity change, negative = inhibition: at the top concentration

Row | Structure (SMILES) | activity change, negative = inhibition
1 | CO[C@H]1CN(C)C(=O)c2ccc(NC(=O)Nc3ccc(Cl)c(Cl)c3)cc2OC[C@H](C)NC[C@H]1C | -3.99%
2 | COCC(=O)Nc1ccc2c(c1)C(=O)N(C)[C@H]1CC[C@H](CC(=O)NCc3ccccc3Cl)O[C@@H]1CO2 | -3.04% [at 30 µM]
3 | C[C@H]1CN([C@@H](C)CO)C(=O)c2cccc(NC(=O)Nc3ccc(C(F)(F)F)cc3)c2O[C@H]1CN(C)C(=O)Nc1cccc2ccccc12 | 9.1%
4 | C[C@@H]1CN([C@@H](C)CO)C(=O)c2cc(-c3ccccc3)cnc2O[C@@H]1CN(C)C(=O)c1cccc(F)c1 | -1.84%
5 | CCc1nc2c(OCCc3cccc(OC)c3)cccn2c1N(C)C(=O)c1ccc(C)cc1 | 0.686%
6 | CCOc1cccc(C(=O)Nc2ccc(N(CC)CC)cc2)c1 | 1.45%
7 | N#Cc1ccc(-c2ccc3c(c2)[C@H]2[C@H](CCN2S(=O)(=O)c2cccc(F)c2)[C@H](CO)N3)cc1 | 22.5%
8 | CN(C)C(=O)c1ccc(-c2ccc3c(c2)[C@H]2[C@H](CCN2C(=O)c2ccc(F)cc2)[C@H](CO)N3C)cc1 | -3.09%
9 | Cc1cc(C)c(S(=O)(=O)Nn2cnnc2)c(C)c1 | -9.22%
10 | Cc1cccc(NC(=O)c2ccc(C3SCC(=O)N3CCc3ccccc3)cc2)c1 (stereo unspecified) | -5.88%
11 | CN(C)C(=O)c1ccc(-c2ccc3c(c2)[C@@H]2[C@@H](CCN2C(=O)c2ccc(F)cc2)[C@H](CO)N3C)cc1 | 10.2%
12 | C[C@@H]1CN([C@H](C)CO)C(=O)c2cccc(NC(=O)Nc3ccc(C(F)(F)F)cc3)c2O[C@@H]1CN(C)C(=O)Nc1cccc2ccccc12 | -3.32%
13 | CN1CCN(C(=O)c2cccc(-c3cnc4cnc(-c5ccccc5Oc5ccccc5)cn34)c2)CC1 | 8.73%
14 | C[C@H]1CN([C@@H](C)CO)C(=O)c2cc(NC(=O)CCCN(C)C)ccc2O[C@@H]1CN(C)Cc1ccc(-c2ccccc2)cc1 | 38.9%
15 | CCN(Cc1ccncc1)C(=O)c1ccc2c(c1)S(=O)(=O)c1ccccc1C2=O | -7.62%
16 | COc1ccccc1CNc1nc(NCc2cnc(C)cn2)c2sccc2n1 | 6.67%
17 | CO[C@@H]1CN(C)C(=O)c2ccc(NC(=O)c3ccc(-c4ccccc4)cc3)cc2OC[C@@H](C)NC[C@@H]1C | 2.75%
18 | CC(C)(C)[S@@](=O)N1Cc2cc(C(=O)NCc3ccccc3F)nc(-c3cccc(-c4ccncc4)c3)c2[C@H]1CCO | 5.11%

Row | Structure (SMILES) | activity change, negative = inhibition
19 | N#C[C@@H]1[C@@H](c2ccccc2C2=CCCCC2)[C@@H](CO)N1S(=O)(=O)c1ccccc1 | 2.54% [at 30 µM]
20 | CO[C@H]1CN(C)C(=O)c2cc(NC(=O)Nc3cc(Cl)cc(Cl)c3)ccc2OC[C@@H](C)NC[C@H]1C | 1.09%
21 | Cc1ccc(S(=O)(=O)N2CC[C@@H]3[C@H](CO)Nc4ccc(-c5cccc(C(=O)N(C)C)c5)cc4[C@@H]32)cc1 | 1.14%
22 | C[C@H](CO)N1C[C@H](C)[C@H](CN(C)C(=O)c2cccc(F)c2)Oc2ncc(-c3ccccc3)cc2C1=O | 2.78%
23 | N#C[C@H]1[C@@H](c2ccccc2C2=CCCCC2)[C@@H](CO)N1S(=O)(=O)c1ccccc1 | 2.55%
24 | CO[C@@H]1CN(C)C(=O)c2cc(NC(=O)Nc3ccc(Cl)c(Cl)c3)ccc2OC[C@H](C)NC[C@@H]1C | -5.63%
25 | O=C(OCC(O)C(O)COC(=O)c1ccccc1)c1ccccc1 (stereo unspecified) | -5.12%
26 | C[C@H](CO)N1C[C@H](C)[C@H](CN(C)Cc2ccccc2)Oc2ncc(-c3ccccc3)cc2C1=O | 2.38%
27 | COC(=O)c1cn(CC(=O)NCc2ccco2)c2ccccc12 | -4.91%
28 | C[C@@H]1CN([C@H](C)CO)C(=O)c2cc(NC(=O)CCCN(C)C)ccc2O[C@H]1CN(C)Cc1ccc(-c2ccccc2)cc1 | 3.78%
29 | CO[C@H]1CN(C)C(=O)c2cc(NC(C)=O)ccc2OC[C@@H](C)N(C(=O)CN2CCOCC2)C[C@H]1C | 1.65%
30 | CO[C@@H]1CN(C)C(=O)c2cc(NC(=O)Nc3cc(Cl)cc(Cl)c3)ccc2OC[C@H](C)NC[C@@H]1C | 0.389%
31 | N#C[C@@H]1[C@H](c2ccccc2C2=CCCCC2)[C@@H](CO)N1S(=O)(=O)c1ccccc1 | -6.78%
32 | O=S(=O)(c1cccc(F)c1)N1CC[C@@H]2[C@H](CO)Nc3ccc(-c4cccc(F)c4)cc3[C@@H]21 | -7.96%
33 | CO[C@@H]1CN(C)C(=O)c2ccc(NC(=O)Nc3ccc(Cl)c(Cl)c3)cc2OC[C@@H](C)NC[C@@H]1C | 14.5%
34 | CO[C@H]1CN(C)C(=O)c2cc(NC(=O)Nc3cc(Cl)cc(Cl)c3)ccc2OC[C@H](C)NC[C@H]1C | -12.7%
35 | Cn1cnc(S(=O)(=O)N2CCN(c3ccccc3)CC2)c1 | -6.26%
36 | O=S(=O)(c1cccc(F)c1)N1CC[C@H]2[C@H](CO)Nc3ccc(-c4cccc(F)c4)cc3[C@H]21 | -8.58%
